The source of these data is PubChem BioAssay (NCATS).

Values joined by “and” are separate entries in the source; they are usually repeats but may differ in a detail not shown here. Equal entries are not always repeated. Inconclusive results are not listed. Active and inactive are the calls of the source. Unless noted, the call rests on the fitted dose curve; in most records, active means well fitted curve in the direction sought with a large enough effect; inconclusive means small, poorly fitted or top-dose-only effect, or another doubt; inactive means no such curve, though single readings can be large; an effect the other way counts as inactive or inconclusive. Where only a bound is given, the exact number is not on record here.

Assay [1] deals with Glucocorticoid receptor (Homo sapiens) (UniProt P04150). Description: GR-GFP Redistribution (AID 450;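 active means compounds whose dose series gives a full or clear partial fitted curve of increased nuclear translocation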; further: potency means the concentration at half of the fitted maximal effect). The note with it: U2OS GR-GFP nuclear translocation, laser cytometry, 2 h.
Assay [2] addresses DNA dC->dU-editing enzyme APOBEC-3G (Homo sapiens) (UniProt Q9HC16). Briefly: qHTS for inhibitors of Vif-A3G interactions: Validation (AID 588379). Further: 0% is about no effect. The note with it: Vif-A3G protein interaction assay; series mostly up to 46.1 µM. Put shortly:
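HeLa cells stably expressing Vif and A3G-eYFP, 700 cells/well, incubated overnight at 37 deg C, then exposed to compound overnight at 37 deg C. Inhibition of Vif-mediated degradation read as increased yellow fluorescence (Ex 488/Em 500-530) by laser-scanning cytometry.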
Background: In qHTS, concentration-response curves come from the screen itself.

The subject of assay [3] is Zika virus NS2B-NS3 protease. Description: Primary screen GU AMC qHTS for Zika virus inhibitors (AID 1347154).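 Further: 0% = no-inhibitor control and -100% = no-enzyme control; nearly all actives have a fitted effect of over 70% in size.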 To be noted: Zika NS2B-NS3 unlinked protease, AMC fluorogenic substrate; series mostly up to 54.1 µM. Put shortly: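 Fluorogenic AMC-substrate cleavage by noncovalent NS2B-NS3 protease complex (25 nM, pH 8.0 Tris buffer with Tween 20) followed for 15 minutes at room temperature (~20% conversion). Percent inhibition from ex340/em450 signal change, fitted by 4-parameter Hill equation.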

The nature of assay [4]: Primary qHTS for small molecule stabilizers of the endoplasmic reticulum resident proteome: Secreted ER Calcium Modulated Protein (SERCaMP) assay (AID 1508630). Further: on the % scale 0 is the no-effect control and ±100 the full control effect. To be noted: SH-SY5Y GLuc-SERCaMP (Gaussia luciferase released on ER calcium loss) secretion, thapsigargin, luminescence; series mostly up to 38.4 µM. In short, it runs like this: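 GLuc-SERCaMP-expressing SH-SY5Y cells, pretreated 16 h with compound, are challenged with thapsigargin to empty ER calcium stores; after 4 h, coelenterazine is added directly to the medium and luminescence is imaged.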

Assay [5] has as its target Cytochrome P450 1A2 (Homo sapiens) (UniProt P05177). Briefly: p450-cyp1a2 (AID 410; calls by dose curve; further: potency means the concentration at half of the fitted maximal effect). The note with it: recombinant CYP1A2, luciferin-ME demethylation, luminescence; series mostly up to 57 µM. In short, it runs like this:
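Luminescent readout of luciferin formed from Luciferin-ME by human CYP1A2; data normalized against complete inhibition by 57 uM furafylline. Enzyme 20nM, substrate 100uM at Km, 100mM KPO4 buffer, 60 min reaction at room temperature.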

For assay [6], the target named is Glucocorticoid receptor (Homo sapiens) (UniProt P04150). Briefly: GR-EFC Redistribution (AID 451; calls by dose curve; further: potency means the concentration at half of the fitted maximal effect). The note with it: CHO-K1 GR-EFC translocation, beta-gal luminescence, 2 h. In short, it runs like this:
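Translocation of GR-ED fusion to nuclear EA restores b-gal, read by luminescence after 1 h room-temperature detection. Engineered CHO-K1 biosensor cells, 1,000/well, exposed 2 h at 37 C to titrations up to 46 uM final.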

The target in assay [7] is Mitogen-activated protein kinase 10 (Mus musculus) (UniProt Q61831). Briefly: JNK3 AlphaScreen Assay (AID 530; active means well fitted curve in either direction with a large enough effect, not every such curve was filed as active;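 further: kinase came from lysate of stimulated human HepG2 cells; signal reports phosphorylation of biotinylated GST-cJun 1-79 at Ser73 with 10 µM ATP; on the % scale 0 is the no-effect control and ±100 the full control effect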). The note with it: JNK3 lysate, c-Jun phosphorylation; series mostly up to 57.1 µM. In short, it runs like this: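 Compound titrations were preincubated 15 minutes at room temperature with substrate, antibody and pre-activated JNK3-containing HepG2 lysate. Reactions were started with 10 uM ATP and stopped with EDTA-containing bead buffer for AlphaScreen detection.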
(In general: Bead proximity is the source of the signal in Alpha formats.)

Assay [8] can be described thus: qHTS Assay for Lipid Storage Modulators (AID 1519; calls by dose curve; on activity change, negative = inhibition: on the % scale 0 is the no-effect control and ±100 the full control effect). To be noted: Drosophila S3 cells, BODIPY lipid droplet/cell ratio, laser cytometry, cells loaded with oleic acid; for activity change, negative = inhibition: at 57.5 µM (top of the series). Put shortly: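 Cells seeded at 5,000 per well were treated with compounds over a concentration series and loaded with oleic acid (400 uM, as added). Lipid droplet fluorescence (488 nm excitation, 500-530 nm channel) was read by laser-scanning cytometry and normalized to 20 uM Triacsin C.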

In assay [9] the target is 3',5'-cyclic-AMP phosphodiesterase 4B (Homo sapiens) (UniProt Q07343). Description: qHTS Assay for Inhibitors of PDE-IV (AID 607; active means well fitted activation curve with a large enough effect in the main read-out, with a control signal flat, not every such curve was filed as active; further: % of control where 0% means no effect). The note with it: HEK293 ACTOne CNG channel cells, membrane potential fluorescence; series mostly up to 22.9 µM. Put shortly:
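Live HEK293 cells with a modified cyclic nucleotide-gated (CNG) channel report intracellular cAMP via membrane-potential dye fluorescence (ex 535/em 590 nm). Endogenous PDE-IV was targeted. Compounds were tested at up to 22.9 uM final; RO 20-1724 100 uM served as control.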

Assay [10] addresses Guanine nucleotide-binding protein G(i) subunit alpha-1 (Homo sapiens) (UniProt P63096). Briefly: qHTS Assay for Inhibitors of RGS12 GoLoco Motif Activity (Green Fluorophore) (AID 879).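 Further: 0% = labeled peptide with Gαi1 and full inhibition = labeled peptide alone without protein; negative values mean loss of peptide binding seen as reduced polarization.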 The note with it: Galphai1/FITC-RGS12 GoLoco peptide, fluorescence polarization; series mostly up to 57.1 µM. In short, it runs like this:
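Fluorescence polarization assay: 50 nM Gαi1 with 10 nM FITC-labeled RGS12 GoLoco peptide in 10 mM Tris pH 7.5, 150 mM NaCl, 0.1 mM GDP, 0.05% NP40, 10 min at room temperature with compound.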

For assay [11], the target named is Muscarinic acetylcholine receptor M1 (Rattus norvegicus) (UniProt P08482). Briefly: qHTS Assay for Antagonists of Acetylcholine Muscarinic M1 Receptor: Measurement of IP-One Response (AID 944). Further: nearly all actives have a fitted effect of over 75% in size. The note with it: CHO-M1 cells, IP-One HTRF, antagonist mode; series mostly up to 46.1 µM. Put shortly:
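M1-CHO (rat), 2000 cells/well, overnight recovery; cpd 10 min; carbachol EC80 (200 nM), 30 min, HEPES buffer + 50 mM LiCl pH 7.4; IP-One HTRF, Ex 337, Em 620/665 nm.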

Assay [12] deals with Pyruvate kinase (Leishmania mexicana) (UniProt Q27686). Briefly: qHTS Validation Assay for Inhibitors of Leishmania Mexicana Pyruvate Kinase (AID 945).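 Further: 0% = DMSO only neutral control wells.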 The note with it: purified L. mexicana pyruvate kinase, enzyme activity, E451W mutant enzyme; series mostly up to 57.5 µM. In short, it runs like this: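 Mutant LmPYK (E451W), 0.2 nM, plus 0.5 mM PEP and 0.1 mM ADP in 50 mM imidazole pH 7.2 containing 0.01% Tween 20 and 0.05% BSA. Incubated 1 h at room temperature; luminescence via PKLight, normalized to DMSO.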

Assay [13] deals with Pyruvate kinase PKM (Homo sapiens) (UniProt P14618). Description: qHTS Assay for Activators of Human Muscle Pyruvate Kinase (AID 954; active means well fitted curve in the direction sought with a large enough effect, not every such curve was filed as active;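 further: 0% = uninhibited enzyme and -100% = no enzyme or full thiadiazolimine inhibition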). The note with it: purified human muscle pyruvate kinase, luciferase-coupled luminescence, 1 h; series mostly up to 57.5 µM. In short, it runs like this:
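Enzyme was run at intermediate activity so both inhibitors and activators could be detected. ATP formed from ADP and PEP by 0.1 nM human PKM2 during a 1 h room-temperature incubation was quantified by coupled luciferase luminescence.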

Assay [14] deals with Alpha-galactosidase (Coffea arabica) (UniProt Q42656). Description: Counterscreen for Glucocerebrosidase Inhibitors: qHTS Assay for Coffee Bean alpha-Galactosidase at pH 4.5 (AID 957).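 Further: plate controls were enzyme alone for no effect and no enzyme for full effect.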 The note with it: purified coffee bean alpha-galactosidase, fluorogenic substrate; series mostly up to 76.9 µM. Put shortly: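 Coffee bean alpha-galactosidase 2 nM, substrate 4-MU-alpha-Gal 80 uM, pH 4.5 citrate/Tween-20, 20 min RT. Cpd titration 0.7 nM–77 uM. Stop pH 10, fluorescence 365/440 nm; Hill-equation AC50.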
On the technique in general: The purpose of a counterscreen is to sort out artefacts and off-target activity.

Assay [15] deals with Alpha-galactosidase A (Homo sapiens) (UniProt P06280). Description: Counterscreen for Glucocerebrosidase Inhibitors: qHTS Assay for Human alpha-Galactosidase at pH 4.5 (AID 992). Further: 0% is about no effect. The note with it: purified enzyme, fluorogenic substrate; series mostly up to 76.9 µM. Put shortly:
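Read-out is 4-methylumbelliferone fluorescence (365 nm excitation, 440 nm emission) after a pH 10 NaOH/glycine stop. Reactions held 2 nM enzyme and 80 uM substrate at pH 4.5 for 20 min at room temperature.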

For assay [16], the target named is alpha-glucosidase (Oryza sativa, rice) (UniProt Q653V4). Description: Counterscreen for Glucocerebrosidase Inhibitors: qHTS Assay for Rice alpha-Glucosidase at pH 5.0 (AID 997).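 Further: 0% = full activity with enzyme and -100% = basal without enzyme.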 The note with it: rice alpha-glucosidase enzyme activity; series mostly up to 76.9 µM. Put shortly: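 Rice alpha-glucosidase (4 nM final) with 400 uM 4-methylumbelliferyl-alpha-D-glucopyranoside in citrate buffer pH 5.0, 20 min at room temperature, stopped at pH 10; fluorescence 365/440 nm, compounds 0.7 nM–77 uM, AC50 from Hill fits.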

The target in assay [17] is Ubiquitin carboxyl-terminal hydrolase 1 (Homo sapiens) (UniProt O94782). Briefly: Inhibitors of USP1/UAF1: Pilot qHTS (AID 504865).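 Further: rhodamine fluorescence freed from ubiquitin-rhodamine substrate followed over time; top concentration of the series differs between compounds; on the % scale 0 is the no-effect control and ±100 the full control effect; nearly all actives have a fitted effect of over 35% in size.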 To be noted: purified USP1/UAF1, Ub-rhodamine cleavage fluorescence; series mostly up to 114 µM. Put shortly:
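Deubiquitinase activity followed as kinetic rhodamine fluorescence release from 150 nM Ub-Rho. 1 nM USP1/UAF1 with compound, after 15 min room-temperature preincubation, in HEPES pH 7.8 buffer containing TCEP, EDTA, BSA and Tween-20.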

The mark [18] stands for this setting: measured here: cell count channel max response.
Where [19] appears, read: measured here: lipid channel max response.

Ubiquitin carboxyl-terminal hydrolase 1 (Homo sapiens), sequence (O94782 whole entry, looked up): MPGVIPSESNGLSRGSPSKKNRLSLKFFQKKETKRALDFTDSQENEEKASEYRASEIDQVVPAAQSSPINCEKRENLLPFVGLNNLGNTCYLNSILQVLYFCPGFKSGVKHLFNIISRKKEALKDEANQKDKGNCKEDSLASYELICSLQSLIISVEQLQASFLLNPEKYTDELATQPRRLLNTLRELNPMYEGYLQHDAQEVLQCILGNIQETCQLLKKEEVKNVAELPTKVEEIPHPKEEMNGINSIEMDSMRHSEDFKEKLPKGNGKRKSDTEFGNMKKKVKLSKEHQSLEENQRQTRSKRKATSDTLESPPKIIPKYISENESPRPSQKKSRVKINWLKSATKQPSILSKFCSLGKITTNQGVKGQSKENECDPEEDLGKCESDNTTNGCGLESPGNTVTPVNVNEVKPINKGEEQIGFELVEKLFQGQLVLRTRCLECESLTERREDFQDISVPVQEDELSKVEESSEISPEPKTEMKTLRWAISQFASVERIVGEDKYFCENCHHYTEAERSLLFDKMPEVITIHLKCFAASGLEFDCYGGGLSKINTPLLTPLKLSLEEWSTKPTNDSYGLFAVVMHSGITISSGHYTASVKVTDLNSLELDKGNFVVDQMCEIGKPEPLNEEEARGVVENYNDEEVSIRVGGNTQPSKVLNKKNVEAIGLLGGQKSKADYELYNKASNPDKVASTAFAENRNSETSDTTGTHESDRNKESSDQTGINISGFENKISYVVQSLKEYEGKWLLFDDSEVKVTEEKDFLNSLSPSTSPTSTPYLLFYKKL
DNA dC->dU-editing enzyme APOBEC-3G (Homo sapiens), sequence (Q9HC16 whole entry, looked up): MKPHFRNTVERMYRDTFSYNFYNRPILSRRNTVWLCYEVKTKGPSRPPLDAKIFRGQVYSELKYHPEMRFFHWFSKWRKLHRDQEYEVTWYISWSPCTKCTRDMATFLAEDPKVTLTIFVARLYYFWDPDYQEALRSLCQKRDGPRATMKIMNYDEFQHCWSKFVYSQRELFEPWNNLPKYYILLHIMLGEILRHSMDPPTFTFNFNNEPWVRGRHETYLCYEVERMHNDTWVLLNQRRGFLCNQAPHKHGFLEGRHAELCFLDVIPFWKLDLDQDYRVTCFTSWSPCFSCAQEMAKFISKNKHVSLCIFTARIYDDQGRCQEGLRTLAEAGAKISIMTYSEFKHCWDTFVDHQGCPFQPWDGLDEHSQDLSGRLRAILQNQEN
3',5'-cyclic-AMP phosphodiesterase 4B (Homo sapiens), sequence (Q07343 whole entry, looked up): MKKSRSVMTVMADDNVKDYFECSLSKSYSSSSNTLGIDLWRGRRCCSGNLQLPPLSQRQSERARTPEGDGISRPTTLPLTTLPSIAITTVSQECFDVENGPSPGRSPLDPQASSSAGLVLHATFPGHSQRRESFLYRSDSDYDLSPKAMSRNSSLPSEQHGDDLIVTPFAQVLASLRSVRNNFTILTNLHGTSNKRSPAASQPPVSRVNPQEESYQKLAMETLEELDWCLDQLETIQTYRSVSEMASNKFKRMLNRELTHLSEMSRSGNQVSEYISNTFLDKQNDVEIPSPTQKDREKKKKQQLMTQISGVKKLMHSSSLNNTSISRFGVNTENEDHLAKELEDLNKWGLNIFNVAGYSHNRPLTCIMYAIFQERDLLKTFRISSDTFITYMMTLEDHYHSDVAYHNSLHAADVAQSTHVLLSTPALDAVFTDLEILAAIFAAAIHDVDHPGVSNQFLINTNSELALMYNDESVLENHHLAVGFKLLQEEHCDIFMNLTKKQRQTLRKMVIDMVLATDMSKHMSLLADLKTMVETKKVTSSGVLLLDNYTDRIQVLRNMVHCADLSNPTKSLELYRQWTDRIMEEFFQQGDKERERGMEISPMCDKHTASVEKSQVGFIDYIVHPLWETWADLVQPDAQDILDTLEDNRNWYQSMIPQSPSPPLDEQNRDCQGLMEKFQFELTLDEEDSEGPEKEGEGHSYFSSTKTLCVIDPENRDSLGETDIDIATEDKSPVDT
Glucocorticoid receptor (Homo sapiens), sequence (P04150 whole entry, looked up, the tested form may be a part): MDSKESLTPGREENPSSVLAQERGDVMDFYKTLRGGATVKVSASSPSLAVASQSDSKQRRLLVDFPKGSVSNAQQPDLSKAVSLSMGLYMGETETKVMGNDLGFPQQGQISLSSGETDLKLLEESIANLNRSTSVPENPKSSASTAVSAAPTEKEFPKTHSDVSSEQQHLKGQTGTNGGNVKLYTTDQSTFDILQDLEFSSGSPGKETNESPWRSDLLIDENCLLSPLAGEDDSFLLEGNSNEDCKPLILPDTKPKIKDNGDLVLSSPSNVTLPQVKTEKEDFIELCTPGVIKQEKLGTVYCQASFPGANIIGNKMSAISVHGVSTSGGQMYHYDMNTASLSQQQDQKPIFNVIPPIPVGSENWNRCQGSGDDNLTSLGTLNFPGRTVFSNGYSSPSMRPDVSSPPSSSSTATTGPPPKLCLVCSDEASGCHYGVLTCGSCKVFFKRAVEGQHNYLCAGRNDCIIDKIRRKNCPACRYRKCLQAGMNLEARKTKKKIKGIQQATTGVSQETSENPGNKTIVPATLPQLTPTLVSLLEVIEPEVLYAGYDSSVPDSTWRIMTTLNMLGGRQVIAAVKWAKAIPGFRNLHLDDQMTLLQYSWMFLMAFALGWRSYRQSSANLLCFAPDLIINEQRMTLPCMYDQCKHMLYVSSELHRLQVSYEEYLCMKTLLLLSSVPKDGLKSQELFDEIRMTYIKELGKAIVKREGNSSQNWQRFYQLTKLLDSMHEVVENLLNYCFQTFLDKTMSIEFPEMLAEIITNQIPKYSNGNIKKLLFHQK
Alpha-galactosidase A (Homo sapiens), sequence (P06280 whole entry, looked up): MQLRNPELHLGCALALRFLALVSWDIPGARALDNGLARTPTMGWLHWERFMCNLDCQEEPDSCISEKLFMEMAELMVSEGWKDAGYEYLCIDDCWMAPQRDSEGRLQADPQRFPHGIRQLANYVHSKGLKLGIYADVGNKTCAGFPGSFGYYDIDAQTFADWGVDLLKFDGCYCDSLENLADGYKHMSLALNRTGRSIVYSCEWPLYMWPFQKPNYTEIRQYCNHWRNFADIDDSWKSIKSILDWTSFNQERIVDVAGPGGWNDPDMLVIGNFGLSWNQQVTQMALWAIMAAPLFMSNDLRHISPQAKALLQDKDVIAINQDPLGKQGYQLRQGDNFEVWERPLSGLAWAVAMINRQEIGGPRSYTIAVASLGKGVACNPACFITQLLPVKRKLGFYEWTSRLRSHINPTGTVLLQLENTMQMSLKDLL
Muscarinic acetylcholine receptor M1 (Rattus norvegicus), sequence (P08482 whole entry, looked up): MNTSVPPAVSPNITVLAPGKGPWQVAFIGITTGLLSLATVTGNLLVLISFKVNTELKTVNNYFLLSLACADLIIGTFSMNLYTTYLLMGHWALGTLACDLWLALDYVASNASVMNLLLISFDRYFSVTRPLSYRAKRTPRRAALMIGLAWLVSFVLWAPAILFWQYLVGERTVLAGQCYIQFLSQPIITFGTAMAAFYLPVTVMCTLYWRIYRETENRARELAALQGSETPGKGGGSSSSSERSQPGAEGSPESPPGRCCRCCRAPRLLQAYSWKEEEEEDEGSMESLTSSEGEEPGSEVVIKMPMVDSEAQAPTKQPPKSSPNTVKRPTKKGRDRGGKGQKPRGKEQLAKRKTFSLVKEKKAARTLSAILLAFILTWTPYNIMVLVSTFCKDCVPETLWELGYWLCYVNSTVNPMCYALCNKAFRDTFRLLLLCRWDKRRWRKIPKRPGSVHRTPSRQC
Pyruvate kinase PKM (Homo sapiens), sequence (P14618 whole entry, looked up): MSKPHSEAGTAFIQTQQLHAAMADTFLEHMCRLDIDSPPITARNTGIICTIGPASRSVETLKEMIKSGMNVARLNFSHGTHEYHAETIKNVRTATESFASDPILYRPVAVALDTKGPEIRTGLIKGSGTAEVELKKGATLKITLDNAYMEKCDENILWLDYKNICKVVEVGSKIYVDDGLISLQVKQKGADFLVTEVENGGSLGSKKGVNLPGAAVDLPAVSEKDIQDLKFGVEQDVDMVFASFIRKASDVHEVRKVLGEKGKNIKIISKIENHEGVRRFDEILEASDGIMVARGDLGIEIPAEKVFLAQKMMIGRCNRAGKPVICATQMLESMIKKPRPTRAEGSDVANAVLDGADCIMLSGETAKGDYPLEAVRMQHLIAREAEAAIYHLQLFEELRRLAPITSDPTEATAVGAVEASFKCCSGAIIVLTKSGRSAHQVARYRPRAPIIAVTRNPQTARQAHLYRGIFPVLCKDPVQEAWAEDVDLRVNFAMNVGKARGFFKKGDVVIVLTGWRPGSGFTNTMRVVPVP
Guanine nucleotide-binding protein G(i) subunit alpha-1 (Homo sapiens), sequence (P63096 whole entry, looked up): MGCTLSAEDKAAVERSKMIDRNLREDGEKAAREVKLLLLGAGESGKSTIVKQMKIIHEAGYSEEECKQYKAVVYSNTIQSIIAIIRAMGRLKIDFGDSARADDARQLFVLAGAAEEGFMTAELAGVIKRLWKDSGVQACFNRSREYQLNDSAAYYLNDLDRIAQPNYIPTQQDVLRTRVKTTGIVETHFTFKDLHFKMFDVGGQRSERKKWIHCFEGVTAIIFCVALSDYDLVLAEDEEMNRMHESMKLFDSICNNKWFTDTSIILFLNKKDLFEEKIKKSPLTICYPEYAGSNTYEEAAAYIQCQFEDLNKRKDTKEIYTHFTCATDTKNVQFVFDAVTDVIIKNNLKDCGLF
Pyruvate kinase (Leishmania mexicana), sequence (Q27686 2-499 E452W): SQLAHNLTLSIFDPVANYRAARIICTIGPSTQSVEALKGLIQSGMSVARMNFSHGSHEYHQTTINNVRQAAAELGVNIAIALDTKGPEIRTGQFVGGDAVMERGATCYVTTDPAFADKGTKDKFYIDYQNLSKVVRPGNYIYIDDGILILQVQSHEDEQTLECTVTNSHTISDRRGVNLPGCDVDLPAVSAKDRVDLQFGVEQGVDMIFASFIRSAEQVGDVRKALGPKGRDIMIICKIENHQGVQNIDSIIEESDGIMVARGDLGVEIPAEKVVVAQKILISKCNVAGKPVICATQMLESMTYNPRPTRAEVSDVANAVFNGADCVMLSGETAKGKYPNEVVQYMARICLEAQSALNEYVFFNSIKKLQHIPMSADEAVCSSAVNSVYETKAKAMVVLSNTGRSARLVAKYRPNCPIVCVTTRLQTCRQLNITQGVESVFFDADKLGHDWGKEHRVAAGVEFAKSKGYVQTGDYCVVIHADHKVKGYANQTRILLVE

On to `O=C1CS[C@@H](c2ccccc2Cl)c2cc(Cl)ccc2N1`, for which the Potency in [1] was > 46 µM (inactive). Moreover, the Potency entry in assay [2], in assay [3] and in assay [4] was “inactive” each time.

As for `CCCN(CCC)[C@@H]1CCc2c(OC)cccc2[C@@H]1C`, the Potency in assay [5] is 31.6 µM (active); in [1], > 46 µM (inactive); in assay [6], > 46 µM (inactive). Further, the call in assay [7] was inactive. Moreover, the activity change, negative = inhibition in assay [8] was -0.226% (inactive). Moreover, the max response in assay [8] (setting [18]) stood at 8.03%; in assay [8] (setting [19]), 12.1%. Also, the Potency result in assay [3] and in assay [4] was “inactive” each time.

Regarding `CC(C)(O)[C@@H]1[C@H]2OC(=O)[C@@H]1[C@]1(O)C[C@H]3O[C@]34C(=O)O[C@H]2[C@@]14C` (tested in a mixture with another compound), the Potency in [1] and in assay [6] was > 46 µM (inactive) each time. In addition, in assay [8], the activity change, negative = inhibition was -0.708% (inactive). The max response in assay [8] (setting [18]) was -8.87%; in assay [8] (setting [19]), -11.1%. Also, the Potency result in [2], in assay [3] and in [4] was “inactive” in each case.

As to `C=CCN1C[C@H](C)N([C@@H](c2ccccc2)c2ccc(C(=O)N(CC)CC)cc2)C[C@H]1C`, the Potency in assay [1] was > 46 µM (inactive). The call in assay [7] was inactive. For the same compound, the Potency entry in assay [9], in [2], in assay [3] and in assay [4] was “inactive” in each case. Further, the activity change, negative = inhibition in assay [8] is 7.78% (inactive). The values for the max response in [8] (setting [18]) and in assay [8] (setting [19]) were 14.7% and 20%, respectively.

Take `N[C@@]1(C(=O)O)CC[C@H](C(=O)O)C1`: the Potency in [1] and in assay [6] was > 46 µM (inactive) each time. In addition, the call in assay [7], in assay [10], in assay [12], in [13], in assay [14] and in assay [15] was inactive. Besides, the compound was called inactive in [16]. In addition, the Potency result in assay [9], in assay [11], in assay [17], in assay [2], in assay [3] and in assay [4] was “inactive” each time. Further, the activity change, negative = inhibition in [8] is 1.47% (inactive) and 9.82% (inactive) and 2.9% (inactive). Also, the max response in assay [8] (setting [18]) was -9.77% and 22.3% and -1.79%; in [8] (setting [19]) it was -7.89% and 39.1% and -2.3%.

Regarding `CCCN[C@@H]1CCc2c(OC)cccc2[C@@H]1C`, the Potency in [1] is > 46 µM (inactive). Moreover, the Potency entry in [9], in [2], in [3] and in [4] was “inactive” each time. In assay [8], the activity change, negative = inhibition is -0.687% (inactive). Also, the max response in [8] (setting [18]) was -20.9%; in assay [8] (setting [19]), -24%.

With `O=C(O)/C=C\CO`, the Potency in assay [1] and in assay [6] was > 46 µM (inactive) throughout. Also, the compound was classed as inactive in [7]. In addition, the Potency result in [9], in assay [17], in assay [3] and in [4] was “inactive” in each case. Further, in assay [8], the activity change, negative = inhibition is 3.52% (inactive). The max response was -10.2% in assay [8] (setting [18]) and -9.77% in assay [8] (setting [19]).

Take `CCCN1C[C@H](C)N([C@H](c2ccc(C(=O)N(CC)CC)cc2)c2cccc(OC)c2)C[C@H]1C`: the Potency in [1] and in assay [6] was > 46 µM (inactive) in each case. Moreover, the outcome in assay [7] was inactive. In addition, the Potency entry in assay [9], in assay [3] and in assay [4] was “inactive” in each case. In [8], the activity change, negative = inhibition was 9.16% (inactive). In addition, the max response was found to be 26.5% in assay [8] (setting [18]) and 30.1% in assay [8] (setting [19]).

With `Cc1nc(N)sc1CCN`, the Potency in assay [1] and in assay [6] was > 46 µM (inactive) throughout. In addition, the call in assay [7] was inactive. Besides, the Potency entry in assay [9], in assay [17], in [2], in assay [3] and in [4] was “inactive” throughout. Also, the activity change, negative = inhibition in assay [8] was 3.05% (inactive). The max response in [8] (setting [18]) was -8.41%; in assay [8] (setting [19]), -2.18%.
